Test results taken from article PMC4336329 (PLoS ONE, 2015).
Among all 310,000 compounds or so, about 14,000 (4.5%) showed an effect of 50% or more. The effect is printed as a negative number. Many of the other results were omitted from the sample, so strong results are more common in it than they were.

Target: human ether-à-go-go-related gene (hERG) potassium channel (human, UniProt Q12809)
Test: primary screen, population patch clamp on CHO cells stably expressing hERG; higher = less effect of the substance
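Also: peak tail current of the secondary pulse compared with the same well before compound.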

Sequence of human ether-à-go-go-related gene (hERG) potassium channel (Q12809 whole entry, looked up): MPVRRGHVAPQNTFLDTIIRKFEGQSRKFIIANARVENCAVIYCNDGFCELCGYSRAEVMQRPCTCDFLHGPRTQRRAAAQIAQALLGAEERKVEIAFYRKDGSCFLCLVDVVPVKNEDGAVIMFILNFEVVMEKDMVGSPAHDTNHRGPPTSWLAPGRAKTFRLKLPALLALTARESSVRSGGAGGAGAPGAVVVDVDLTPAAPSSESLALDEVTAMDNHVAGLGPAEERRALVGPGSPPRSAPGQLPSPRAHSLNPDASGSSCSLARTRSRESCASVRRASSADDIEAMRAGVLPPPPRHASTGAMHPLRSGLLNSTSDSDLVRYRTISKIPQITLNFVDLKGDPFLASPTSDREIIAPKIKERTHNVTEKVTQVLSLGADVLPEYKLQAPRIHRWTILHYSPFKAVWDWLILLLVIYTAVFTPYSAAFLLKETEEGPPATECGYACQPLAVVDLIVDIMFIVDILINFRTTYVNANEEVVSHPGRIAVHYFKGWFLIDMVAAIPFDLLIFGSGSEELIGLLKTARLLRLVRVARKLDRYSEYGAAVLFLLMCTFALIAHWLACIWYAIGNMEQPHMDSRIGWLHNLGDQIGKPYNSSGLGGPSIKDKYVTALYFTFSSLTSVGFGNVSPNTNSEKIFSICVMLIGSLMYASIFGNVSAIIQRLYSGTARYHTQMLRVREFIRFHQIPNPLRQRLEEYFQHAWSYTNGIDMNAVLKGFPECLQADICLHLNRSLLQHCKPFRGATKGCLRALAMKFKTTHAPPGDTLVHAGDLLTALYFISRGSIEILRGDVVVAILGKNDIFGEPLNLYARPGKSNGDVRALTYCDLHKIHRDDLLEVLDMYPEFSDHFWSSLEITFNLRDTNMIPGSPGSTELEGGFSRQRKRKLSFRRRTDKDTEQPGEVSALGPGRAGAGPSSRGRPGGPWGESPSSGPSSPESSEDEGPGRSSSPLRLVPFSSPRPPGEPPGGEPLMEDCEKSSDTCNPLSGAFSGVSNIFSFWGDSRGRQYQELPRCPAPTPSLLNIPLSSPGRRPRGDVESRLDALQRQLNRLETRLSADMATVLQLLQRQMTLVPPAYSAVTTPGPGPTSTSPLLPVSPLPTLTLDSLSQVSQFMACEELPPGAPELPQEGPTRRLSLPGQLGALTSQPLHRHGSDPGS

SMILES | hERG current change (%, negative = inhibition) at 10uM
N=c1c(C(=O)NCc2ccco2)cc2c(=O)n3ccccc3nc2n1Cc1ccccc1 | -79.3%
N#Cc1ccc(C(c2nnnn2CCc2ccccc2)N2CCCCCC2)cc1 (stereo not drawn) | -26.3%
Cc1nc2cc(F)ccc2n1C1CCN(C(=O)c2ccc(F)cc2F)CC1 | -56.4%
Nc1c(C(=O)OC2CCCCC2)c2nc3ccccc3nc2n1CC1CCCO1 (stereo not drawn) | -63.7%
Cc1cc(C(C)(C)C)ccc1OCCN(C)C | -7.47%
Clc1cccc(OCCCCN2CCCCC2)c1 | -36.6%
O=C(CSc1nnc(NC(=O)c2ccccc2F)s1)NC1CC1 | 19.2%
CCc1ccccc1NC(=O)c1cc(=O)c2ccccc2o1 | -1.16%
CCOC(=O)C1=C(N)OC2=C(C(=O)CCC2)C1c1ccc(C)s1 (stereo not drawn) | -54.3%
Cc1nnsc1C(=O)N1CCCC(N2CCN(c3cccc(C(F)(F)F)c3)CC2)C1 (stereo not drawn) | -26.8%
Cc1c(NC(N)=O)c(=O)n(-c2ccccc2)n1C | 3.79%
COCCN(C(=S)Nc1cccc(C)c1)C(C)c1cccnc1 (stereo not drawn) | -4.61%
CSc1ccccc1NC(=O)CN(C)S(=O)(=O)c1ccc(F)cc1 | -35.2%
C=CCNc1cnn(-c2ccc(C)cc2)c(=O)c1Cl | -12.7%
CN(C)CCCN(Cc1ccccc1)C(=S)NCc1ccccc1 | -24.7%
Cc1nn(Cc2c(Cl)cccc2Cl)c(C)c1NC(=O)/C=C/c1cnn(C)c1C | 8.85%
CN(C)/C=C/C(=O)c1ccn(S(=O)(=O)c2ccccc2)c1 | 23.6%
CC(C)Cn1cnc2c1c(=O)n(C)c(=O)n2C | 27.8%
Cl.Fc1ccc(-c2ccc(CNCc3ccccn3)o2)cc1 | -25.4%
CCOC(=O)NC(N(O)c1cccc(Cl)c1)C(Cl)(Cl)Cl (stereo not drawn) | -74.2%
Cc1cc(C)cc(N(C(=O)c2cc3ccccc3oc2=O)C2C=CS(=O)(=O)C2)c1 (stereo not drawn) | -55.4%
CSc1ccc(C(=O)C2CCCN(C(=O)c3ccc(C)nc3)C2)cc1 (stereo not drawn) | -22.4%
CCOc1cc(-c2nc3ccccn3c2NCC2CCCO2)ccc1O (stereo not drawn) | -64.7%
COc1ccc(S(=O)(=O)N2CCN(C(=O)[C@H](Cc3ccccc3)NC(=O)c3ccco3)CC2)cc1 | -28.6%

SMILES | hERG current change (%, negative = inhibition) at 10uM
CC(=NCc1ccco1)c1c(O)n(-c2ccccc2)c(=O)[nH]c1=O | 4.82%
COc1ccc(N2CCN(Cc3nc(N)nc(Nc4ccccc4OC)n3)CC2)cc1 | -62%
Cc1cc(C)cc(-n2ncc3c2CCCC3NC(=O)C2(C(N)=O)CC2)c1 (stereo not drawn) | 13.7%
C=CCn1c(SCC(=O)c2cccs2)nc2sc(C)cc2c1=O | 1.56%
CCO[C@@H]1OC(C(=O)Nc2ccccc2)=C[C@H](c2coc3ccccc3c2=O)[C@H]1CCCO | -50.9%
Cc1ccc(-c2nn(-c3ccccc3)cc2C(=O)N2CCN(C3CCS(=O)(=O)C3)CC2)cc1 (stereo not drawn) | -68.8%
CC(C)C(=O)Nc1sc2c(c1C(N)=O)CCN(Cc1ccccc1)C2.Cl | -108%
O=c1[nH]c(=O)n(C2CCCCCC2)c(O)c1C=NC1CCN(Cc2ccccc2)CC1 | -53.2%
COc1ccc(CNC(=O)C2(CC3CC(c4ccccc4)=NO3)CCN(C(=O)OC(C)(C)C)CC2)cc1 (stereo not drawn) | -30.5%
O=C(Nc1nnc(SCc2ccc(F)cc2)s1)c1cccnc1Cl | 2.48%
Cc1ccc(CCNC(=O)C2CCC(=O)N(Cc3cccc(F)c3)C2)cc1 (stereo not drawn) | -4.64%
CC(C)C[C@H](NC(=O)c1nc[nH]c1C(=O)NC1CCN(C(=O)OC(C)(C)C)CC1)C(=O)OC(C)(C)C | -10.8%
Cc1cc(C)cc(NC(=O)c2ccc(S(=O)(=O)C(F)F)cc2)c1 | -29.7%
O=[N+]([O-])c1cc(/C=N/O)ccc1Oc1ccccc1Cl | -16%
CC(=O)Cc1nsc(NC(=O)c2cccc(F)c2)n1 | 12.5%
CCOc1ccc(-c2nc(C)c(C(C)=O)n2O)cc1 | -0.685%
O=C(O)CC(NC(=O)C(c1ccccc1)c1ccccc1)c1cccc([N+](=O)[O-])c1 (stereo not drawn) | 2.05%
CSCC(C)N1CCC(n2nccc2NC(=O)c2ccccc2C)CC1 (stereo not drawn) | -16.6%
CCN(c1ccccc1)S(=O)(=O)c1ccc(Cl)c(NC(=O)CN2CCCCCC2)c1.O=C(O)C(=O)O | 10.1%
COc1ccc(N2CCN(CC(O)COc3ccc(F)cc3)CC2)cc1.Cl (stereo not drawn) | -69.9%
COc1cc(OC)c(C(=O)NNC(=S)NC2CCCCC2)cc1OC | 16.6%
Cl.OC(CCCCN1CCCCC1)c1ccccc1 (stereo not drawn) | -18.1%
COc1ccc(/C=C/c2cc(C(F)(F)F)[nH]c(=O)n2)cc1OC | -6.91%
COc1cc2c(cc1OC)C(c1cccs1)N(C(=S)NC(C)C)CC2 (stereo not drawn) | -40%

SMILES | hERG current change (%, negative = inhibition) at 10uM
O=C(c1ccc2ccccc2c1)N1CCN(Cc2ccccc2)CC1 | -24.4%
Cc1nnc2ccc(N3CCCC3)nn12 | 6.22%
Cc1oc2c(c(C)cc3oc(=O)c(CC(=O)NCCCN4CCCC4=O)c(C)c32)c1C | -0.519%
COc1ccc(OCC(O)Cn2c(Nc3ccccc3)nc3c2c(=O)n(C)c(=O)n3C)cc1 (stereo not drawn) | 2.94%
CC(=O)NC(CC(=O)Nc1cccc(S(=O)(=O)N2CCCCC2)c1)c1ccccc1 (stereo not drawn) | -1.76%
O=C(NC1CCN(Cc2ccccc2)CC1)c1cc(Br)c(Br)[nH]1 | -2.75%
O=C(NCCc1c[nH]c2ccccc12)c1ccc(Cl)cc1 | -12.7%
Cc1ccccc1-n1nc2c(c1NC(=O)c1ccc(Br)o1)CSC2 | -7.03%
Cc1csc(=O)n1CC(=O)OCC(=O)c1ccc(Br)cc1 | -14%
O=C(NC1CCCCCC1)c1cccnc1Sc1ccccc1 | -15.4%
COc1cccc(NC(=O)c2ccc(-c3ccc([N+](=O)[O-])cc3)o2)c1 | -36.2%
COc1ccc(OCCn2c(N)nc3ccccc32)cc1 | -67.4%
Cc1cc(N2C(=O)CC(N3CCN(c4ccc(C(=O)c5cccs5)cc4)CC3)C2=O)no1 (stereo not drawn) | -37.3%
Cc1ccccc1C(=O)Nc1ccc(Cl)cn1 | 6%
COc1ccc(C)cc1-n1c(SCC(=O)Nc2cc(C)on2)nc2sc(C)c(C)c2c1=O | -2.19%
CN(CC(=O)Nc1ccc(Cl)cc1)CC(=O)Nc1cc(Cl)ccc1C#N | -38.4%
O=C(/C=C/c1ccco1)NC1CCCC1 | 17.4%
Cc1ccc(C2=NN(CCC(=O)NCCC(C)C)C(=O)CC2)cc1 | -24.5%
O=C(CN1CCN(c2ccccc2F)CC1)Nc1ccccc1F | -1.86%
Cc1cc2cc3c(cc2nc1SCc1ccccn1)OCCO3 | 5.43%
O=C(Nc1ccc(N2CCN(C(=O)c3ccco3)CC2)c(Cl)c1)c1cc2ccccc2o1 | -67.9%
CCN1CCN(c2oc(/C=C/c3ccccc3)nc2C#N)CC1 | -63.1%
COc1cc2c(cc1OC)C(c1cccs1)N(C(=O)c1cccnc1)CC2 (stereo not drawn) | -54.9%
CCOC(=O)N1CCN(Cc2nc3cc(NC(C)=O)ccc3n2CC)CC1 | 14.9%

SMILES | hERG current change (%, negative = inhibition) at 10uM
CCC(C)NC(=O)c1ccccc1NC(=O)Nc1ccccc1 (stereo not drawn) | 3.24%
COC(=O)c1ccc(COC(=O)C(CCSC)NC(=O)COc2ccccc2)cc1 (stereo not drawn) | -9.2%
Cn1cnc2c1c(=O)n(Cc1ccc(F)cc1Cl)c(=O)n2C | 5.82%
Cc1cccc2cc(CN(CCCO)C(=O)Nc3cccc(Cl)c3)c(=O)[nH]c12 | -28.4%
CN1C(=O)/C(=C/c2ccccc2OCc2cccc(F)c2)N(C)C1=S | 6.02%
CCC1=NN2C(=N)/C(=C\c3cccn3-c3ccc(C)cc3C)C(=O)N=C2S1 | -5.33%
O=C(Cn1c(CO)nc2ccccc21)Nc1ccccc1Cl | 25.1%
CN1C(=S)SC(/[N+]([O-])=C\c2ccccc2)C1(C)C (stereo not drawn) | -15.4%
NC(=O)c1ccsc1NC(=O)COC(=O)c1cnccn1 | 2.13%
COc1ccc(CN(C#N)c2nc(C)cc(C)n2)cc1 | 14.1%
COc1cc(CN2CCN(c3cc(C)ccc3C)CC2)cc([N+](=O)[O-])c1O | 7.26%
Cc1cccc(C)c1NC(=S)N(CCCN1CCCCC1)Cc1ccco1 | -25.7%
CCOC(=O)C(=O)Nc1nnc(CCc2ccccc2)s1 | 6.37%
CCOC(=O)c1cnc2c(C)cc(Cl)cc2c1N1CCN(C)CC1.Cl | -19.6%
CCOC(=O)c1c(NC(=S)N2CCCCC2)sc2c1CCN(C(=O)OCC)C2 | -1.16%
O=C(CSc1nc2ccccc2c(=O)n1Cc1ccco1)N1CCCCCC1 | -76.4%
CCOc1ccc(C(O)(c2ccccc2)C(CN2CCCC2)c2ccccc2)cc1.Cl (stereo not drawn) | -34%
Cc1ccccc1CN1[C@@H]2c3ccccc3C[C@@H]2OCCS1(=O)=O | -3.4%
COc1cc(CO)ccc1Oc1nc2ccccc2n2cnnc12 | 10.7%
COc1ccc(OC)c(C(=O)c2coc3ccc(O)c(CN(C)C)c23)c1.Cl | -12.7%
COc1ccc(C)cc1S(=O)(=O)NCC(c1ccc2c(c1)OCO2)N1CCOCC1 (stereo not drawn) | -13.6%
Cc1ccc(NC(=O)[C@H](NC(=O)[C@@H]2Cc3ccccc3CN2)c2ccccc2)cc1C | -37.9%
COc1ccc(/C=N/NC(=O)c2cc(C)n(-c3ccccc3)c2C)cc1OC | -53.2%
COCCNC(=O)CSc1nc2cc(OC)c(OC)cc2c(=O)n1Cc1ccco1 | -61.2%
